# Whole data set: some 2,900 compounds, median “NF-kB SEAP reporter activity, fold change vs agonist alone” near 0.99, cut for the highest 2% near 2.6. This excerpt belongs to a sample that is enriched for the highest values.
# How the values were obtained:
# RAW-Dual [1] = assay: NF-kB SEAP reporter activity, fold change vs agonist alone; cytotoxicity flag (confluency mask): not cytotoxic; higher = enhanced NF-kB activity
# How it was run: (§1)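 RAW-Dual macrophages were seeded in DMEM at 50,000 cells/well in 384-well plates, given 50 nL of library stock by pin tool, and given a PRR agonist 1 h later. Plates were held at 37 °C, 5% CO2 for 20 hours, after which supernatant was read for IRF by QuantiLuc luminescence and for NF-κB by QuantiBlue absorbance at 620 nm. Reporter activity is expressed as fold change over wells that received agonist alone. A well was called cytotoxic when IncuCyte confluency fell below 70% of agonist controls in both mask sets.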
# RAW-Dual [2] = assay: NF-kB SEAP reporter activity, fold change vs agonist alone; higher = enhanced NF-kB activity; settings: cytotoxicity flag (confluency mask): not cytotoxic
# How it was run: as §1
# [3] = agonist: ODN 1826 (TLR9) 0.5 ug/mL
# [4] = agonist: Pam2CSK4 (TLR2/6) 0.1 ug/mL
# [5] = agonist: Pam3CSK4 (TLR2/1) 0.1 ug/mL
# [6] = library stock concentration (final ~1000-fold dilution): 10 mM, agonist: Imiquimod (TLR7) […]
# [7] = library stock concentration (final ~1000-fold dilution): 10 mM, agonist: MPLA (TLR4) […]
compound,measurement,setting,value
COc1c(O)c(C)cc2c1C(=O)c1c(O)cccc1C2=O (library stock concentration (final ~1000-fold dilution): 10 mM),NF-kB SEAP reporter activity,RAW-Dual [1]; agonist: LPS (TLR4) 0.1 ug/mL,1.19
same,NF-kB SEAP reporter activity,RAW-Dual [1]; [3],1.02
same,NF-kB SEAP reporter activity,RAW-Dual [1]; [4],1.04
same,NF-kB SEAP reporter activity,RAW-Dual [1]; [5],1.01
COc1ccc2cccc(CCNC(C)=O)c2c1,NF-kB SEAP reporter activity,RAW-Dual [2]; [6],0.972
same,NF-kB SEAP reporter activity,RAW-Dual [2]; [7],0.963
CCOc1ccc(Cc2cc(C34OCC(CO)(O3)C(O)C(O)C4O)ccc2Cl)cc1 (configuration not stated),NF-kB SEAP reporter activity,RAW-Dual [2]; [7],1.09
Cc1cc([N+](=O)[O-])ccc1NS(=O)(=O)c1cc(Cl)ccc1Cl (library stock concentration (final ~1000-fold dilution): 10 mM),NF-kB SEAP reporter activity,RAW-Dual [1]; agonist: LPS (TLR4) 0.1 ug/mL,3.09
same,NF-kB SEAP reporter activity,RAW-Dual [1]; [3],0.67
same,NF-kB SEAP reporter activity,RAW-Dual [1]; [4],0.323
same,NF-kB SEAP reporter activity,RAW-Dual [1]; [5],0.349
Cc1ccc([N+](=O)[O-])cc1S(=O)(=O)N(C)C (library stock concentration (final ~1000-fold dilution): 10 mM),NF-kB SEAP reporter activity,RAW-Dual [1]; agonist: LPS (TLR4) 0.1 ug/mL,1.07
same,NF-kB SEAP reporter activity,RAW-Dual [1]; [3],0.867
same,NF-kB SEAP reporter activity,RAW-Dual [1]; [4],0.994
same,NF-kB SEAP reporter activity,RAW-Dual [1]; [5],1.36
Cc1cc([N+](=O)[O-])ccc1NS(=O)(=O)c1cc(Cl)ccc1Cl,NF-kB SEAP reporter activity,RAW-Dual [2]; [6],1.01
same,NF-kB SEAP reporter activity,RAW-Dual [2]; [7],1.41
Cc1ccc([N+](=O)[O-])cc1S(=O)(=O)N(C)C,NF-kB SEAP reporter activity,RAW-Dual [2]; [6],0.951
same,NF-kB SEAP reporter activity,RAW-Dual [2]; [7],1.14
O=S(=O)(NCCSSCCNS(=O)(=O)c1cc(Cl)ccc1Cl)c1cc(Cl)ccc1Cl (library stock concentration (final ~1000-fold dilution): 10 mM),NF-kB SEAP reporter activity,RAW-Dual [1]; agonist: LPS (TLR4) 0.1 ug/mL,0.705
same,NF-kB SEAP reporter activity,RAW-Dual [1]; [3],0.705
same,NF-kB SEAP reporter activity,RAW-Dual [1]; [4],0.573
same,NF-kB SEAP reporter activity,RAW-Dual [1]; [5],0.312
CCOc1ccc(Cc2cc(C34OCC(CO)(O3)C(O)C(O)C4O)ccc2Cl)cc1 (configuration not stated) (library stock concentration (final ~1000-fold dilution): 10 mM),NF-kB SEAP reporter activity,RAW-Dual [1]; agonist: LPS (TLR4) 0.1 ug/mL,0.975
same,NF-kB SEAP reporter activity,RAW-Dual [1]; [3],1.1
same,NF-kB SEAP reporter activity,RAW-Dual [1]; [4],1.13
same,NF-kB SEAP reporter activity,RAW-Dual [1]; [5],0.829
CN1CC(=O)N2C(Cc3c([nH]c4ccccc34)C2c2ccc3c(c2)OCO3)C1=O (configuration not stated),NF-kB SEAP reporter activity,RAW-Dual [2]; [6],0.955
same,NF-kB SEAP reporter activity,RAW-Dual [2]; [7],0.984
COC(C)Cn1c(=O)n(C)c2cnc3ccc(-c4cncc(C(C)(C)O)c4)cc3c21 (configuration not stated) (library stock concentration (final ~1000-fold dilution): 10 mM),NF-kB SEAP reporter activity,RAW-Dual [1]; agonist: LPS (TLR4) 0.1 ug/mL,1.84
same,NF-kB SEAP reporter activity,RAW-Dual [1]; [3],1.26
same,NF-kB SEAP reporter activity,RAW-Dual [1]; [4],0.476
same,NF-kB SEAP reporter activity,RAW-Dual [1]; [5],1.03
COc1ccc(CCN(C)CCCC(C#N)(c2ccc(OC)c(OC)c2)C(C)C)cc1OC.Cl (configuration not stated),NF-kB SEAP reporter activity,RAW-Dual [2]; [6],0.98
same,NF-kB SEAP reporter activity,RAW-Dual [2]; [7],1.03
COc1ccc(CCN(C)CCCC(C#N)(c2ccc(OC)c(OC)c2)C(C)C)cc1OC.Cl (configuration not stated) (library stock concentration (final ~1000-fold dilution): 10 mM),NF-kB SEAP reporter activity,RAW-Dual [1]; agonist: LPS (TLR4) 0.1 ug/mL,1.06
same,NF-kB SEAP reporter activity,RAW-Dual [1]; [3],0.89
same,NF-kB SEAP reporter activity,RAW-Dual [1]; [4],0.949
same,NF-kB SEAP reporter activity,RAW-Dual [1]; [5],1.04
O=S(=O)(NCCSSCCNS(=O)(=O)c1cc(Cl)ccc1Cl)c1cc(Cl)ccc1Cl,NF-kB SEAP reporter activity,RAW-Dual [2]; [6],1.13
same,NF-kB SEAP reporter activity,RAW-Dual [2]; [7],1.03
CN1CC(=O)N2C(Cc3c([nH]c4ccccc34)C2c2ccc3c(c2)OCO3)C1=O (configuration not stated) (library stock concentration (final ~1000-fold dilution): 10 mM),NF-kB SEAP reporter activity,RAW-Dual [1]; agonist: LPS (TLR4) 0.1 ug/mL,1.17
same,NF-kB SEAP reporter activity,RAW-Dual [1]; [3],1.18
same,NF-kB SEAP reporter activity,RAW-Dual [1]; [4],1.13
same,NF-kB SEAP reporter activity,RAW-Dual [1]; [5],1.11
COC(C)Cn1c(=O)n(C)c2cnc3ccc(-c4cncc(C(C)(C)O)c4)cc3c21 (configuration not stated),NF-kB SEAP reporter activity,RAW-Dual [2]; [6],0.865
same,NF-kB SEAP reporter activity,RAW-Dual [2]; [7],1.85
CC(=O)c1c(C)c2cnc(Nc3ccc(N4CCNCC4)cn3)nc2n(C2CCCC2)c1=O.O=S(=O)(O)CCO (library stock concentration (final ~1000-fold dilution): 10 mM water),NF-kB SEAP reporter activity,RAW-Dual [1]; agonist: LPS (TLR4) 0.1 ug/mL,1.71
same,NF-kB SEAP reporter activity,RAW-Dual [1]; [3],0.449
same,NF-kB SEAP reporter activity,RAW-Dual [1]; [4],0.752
same,NF-kB SEAP reporter activity,RAW-Dual [1]; [5],1.29
CC(=O)c1c(C)c2cnc(Nc3ccc(N4CCNCC4)cn3)nc2n(C2CCCC2)c1=O.O=S(=O)(O)CCO,NF-kB SEAP reporter activity,"RAW-Dual [2]; library stock concentration (final ~1000-fold dilution): 10 mM water, agonist: Imiquimod (TLR7) […]",0.674
same,NF-kB SEAP reporter activity,"RAW-Dual [2]; library stock concentration (final ~1000-fold dilution): 10 mM water, agonist: MPLA (TLR4) […]",1.09
CCC(Nc1ncnc2[nH]cnc12)c1nc2cccc(F)c2c(=O)n1-c1ccccc1 (configuration not stated),NF-kB SEAP reporter activity,RAW-Dual [2]; [6],0.75
same,NF-kB SEAP reporter activity,RAW-Dual [2]; [7],0.952
CCC(Nc1ncnc2[nH]cnc12)c1nc2cccc(F)c2c(=O)n1-c1ccccc1 (configuration not stated) (library stock concentration (final ~1000-fold dilution): 10 mM),NF-kB SEAP reporter activity,RAW-Dual [1]; agonist: LPS (TLR4) 0.1 ug/mL,1.27
same,NF-kB SEAP reporter activity,RAW-Dual [1]; [3],1.08
same,NF-kB SEAP reporter activity,RAW-Dual [1]; [4],0.969
same,NF-kB SEAP reporter activity,RAW-Dual [1]; [5],0.843
CC(NC(=O)c1ncnc(N)c1Cl)c1ncc(C(=O)Nc2cc(C(F)(F)F)c(Cl)cn2)s1 (configuration not stated) (library stock concentration (final ~1000-fold dilution): 10 mM),NF-kB SEAP reporter activity,RAW-Dual [1]; agonist: LPS (TLR4) 0.1 ug/mL,0.632
same,NF-kB SEAP reporter activity,RAW-Dual [1]; [3],0.495
same,NF-kB SEAP reporter activity,RAW-Dual [1]; [4],0.383
same,NF-kB SEAP reporter activity,RAW-Dual [1]; [5],0.417
CC(NC(=O)c1ncnc(N)c1Cl)c1ncc(C(=O)Nc2cc(C(F)(F)F)c(Cl)cn2)s1 (configuration not stated),NF-kB SEAP reporter activity,RAW-Dual [2]; [6],0.623
same,NF-kB SEAP reporter activity,RAW-Dual [2]; [7],0.876
O=C1C(Cc2ccc(O)cc2)N2C(=O)CCN(C(=O)NCc3ccccc3)C2CN1Cc1cccc2ccccc12 (configuration not stated),NF-kB SEAP reporter activity,RAW-Dual [2]; [6],1.45
same,NF-kB SEAP reporter activity,RAW-Dual [2]; [7],2.26
O=C1C(Cc2ccc(O)cc2)N2C(=O)CCN(C(=O)NCc3ccccc3)C2CN1Cc1cccc2ccccc12 (configuration not stated) (library stock concentration (final ~1000-fold dilution): 10 mM),NF-kB SEAP reporter activity,RAW-Dual [1]; agonist: LPS (TLR4) 0.1 ug/mL,3.72
same,NF-kB SEAP reporter activity,RAW-Dual [1]; [3],1.08
same,NF-kB SEAP reporter activity,RAW-Dual [1]; [4],0.484
same,NF-kB SEAP reporter activity,RAW-Dual [1]; [5],0.63
CNCCN1CCC(OCc2ccccc2)CC1.Cl.Cl,NF-kB SEAP reporter activity,RAW-Dual [2]; [6],1.55
same,NF-kB SEAP reporter activity,RAW-Dual [2]; [7],0.921
CNCCN1CCC(OCc2ccccc2)CC1.Cl.Cl (library stock concentration (final ~1000-fold dilution): 10 mM),NF-kB SEAP reporter activity,RAW-Dual [1]; agonist: LPS (TLR4) 0.1 ug/mL,1.03
same,NF-kB SEAP reporter activity,RAW-Dual [1]; [3],1.45
same,NF-kB SEAP reporter activity,RAW-Dual [1]; [4],0.877
same,NF-kB SEAP reporter activity,RAW-Dual [1]; [5],1.53

# From the supplement of paper PMC10037445
